Most compounds without a hit are left out; they make up all but 2.8% or so of the library.
Shn3 inh set2 – inhibitors of Schnurri-3 3'UTR reporter in osteoblasts; Clone20 osteoblast Shn3 3'UTR firefly luciferase, 24 h; inhibition, % at 12.5 µM; 0.52% of 360,000 active;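 active = mean inhibition of at least 75% with every replicate also reaching 75%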;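 also: 0% = median of neutral control wells and 100% = pilot-screen positive control compound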
PAX8 inh HTS – inhibitors of PAX8 transcriptional activity in RMG-I cells. AID 652154. RMG-I TPO-luciferase reporter, SteadyGlo, 24 h. 1.2% of 360,000 active. inhibition, % at 12.6 µM;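 active = mean replicate inhibition at least 60% with every replicate also reaching 60%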;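 also: luciferase light reporting Pax8 driven TPO promoter activity; plate controls were median of neutral control wells for no effect and mitoxantrone controls for full effect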
NSD2 HMT inh – blocks human histone methyltransferase NSD2; 0.54% of 310,000 active; NSD2 peptide methylation, AlphaScreen, 120 min; inhibition, % at 12.5 µM; in the data active = inhibition above about 50%
Target sequence (O96028 whole entry, looked up): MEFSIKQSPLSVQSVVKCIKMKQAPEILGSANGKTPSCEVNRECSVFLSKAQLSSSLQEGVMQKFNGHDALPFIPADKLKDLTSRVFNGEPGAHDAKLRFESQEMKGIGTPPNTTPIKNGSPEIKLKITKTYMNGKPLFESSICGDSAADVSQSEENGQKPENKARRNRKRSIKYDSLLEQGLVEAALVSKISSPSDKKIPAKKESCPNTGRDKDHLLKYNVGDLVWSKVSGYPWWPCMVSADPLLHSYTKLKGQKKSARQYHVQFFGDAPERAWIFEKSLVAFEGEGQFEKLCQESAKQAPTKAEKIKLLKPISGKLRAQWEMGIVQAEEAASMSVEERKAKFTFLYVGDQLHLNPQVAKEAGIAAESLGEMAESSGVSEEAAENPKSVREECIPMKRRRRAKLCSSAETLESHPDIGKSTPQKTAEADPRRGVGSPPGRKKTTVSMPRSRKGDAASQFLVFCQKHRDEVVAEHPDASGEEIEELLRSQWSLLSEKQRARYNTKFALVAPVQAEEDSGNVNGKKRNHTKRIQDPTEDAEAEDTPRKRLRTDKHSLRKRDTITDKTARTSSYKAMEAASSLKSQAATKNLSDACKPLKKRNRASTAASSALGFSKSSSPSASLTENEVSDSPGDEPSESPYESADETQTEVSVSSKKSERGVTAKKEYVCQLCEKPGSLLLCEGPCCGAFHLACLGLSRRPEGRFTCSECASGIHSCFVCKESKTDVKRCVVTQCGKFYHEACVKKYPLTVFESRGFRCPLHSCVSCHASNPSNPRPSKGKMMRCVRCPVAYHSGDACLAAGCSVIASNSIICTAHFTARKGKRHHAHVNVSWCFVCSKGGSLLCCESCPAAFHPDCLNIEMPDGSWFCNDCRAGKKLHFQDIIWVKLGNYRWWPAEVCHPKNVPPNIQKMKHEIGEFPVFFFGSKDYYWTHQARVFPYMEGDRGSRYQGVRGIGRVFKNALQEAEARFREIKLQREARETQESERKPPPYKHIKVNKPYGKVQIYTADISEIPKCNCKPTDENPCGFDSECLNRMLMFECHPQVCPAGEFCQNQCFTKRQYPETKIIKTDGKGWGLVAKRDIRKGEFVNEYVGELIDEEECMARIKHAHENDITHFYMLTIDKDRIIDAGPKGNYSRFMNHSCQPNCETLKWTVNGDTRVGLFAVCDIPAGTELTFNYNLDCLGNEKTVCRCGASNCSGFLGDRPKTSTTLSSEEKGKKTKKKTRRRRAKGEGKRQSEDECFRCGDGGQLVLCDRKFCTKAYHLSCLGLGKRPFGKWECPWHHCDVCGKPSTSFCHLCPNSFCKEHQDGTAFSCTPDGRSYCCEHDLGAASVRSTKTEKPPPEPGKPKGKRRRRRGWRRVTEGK
LMP1 NFkB inh – reduces LMP1-driven NF-kappaB luciferase signal | LMP1-induced NF-kappaB luciferase reporter cells, luminescence | inhibition, % at 12.5 µM | 0.69% of 350,000 active | AID 504558; in the data active = inhibition above about 41%;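 also: 0% = neutral control wells and 100% = reference inhibitor control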
Env fusion inh – inhibitors of HIV Env-mediated cell fusion; AID 651610; inhibition, % at 12.3 µM; HeLa-JRFL Env/CEM21 cell fusion, luciferase; 1.1% of 360,000 active;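 active = mean replicate inhibition score of at least 50 and every replicate individually at or above 50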;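 also: 0% = plate neutral controls and 100% = maraviroc near 300 nM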
N-glyco inh – N-linked glycosylation inhibition | D54 ERlucT glycosylation luciferase reporter, 24 h; percent of 100 nM tunicamycin response | AID 588692 | reporter increase, % at 12.5 µM | 0.23% of 360,000 active;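 active = mean luciferase reporter signal, scaled so untreated is 0 and the glycosylation-blocking control 100, at or above a set limit in every replicate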;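 also: luciferase carries N-glycosylation sites so blocking glycosylation raises the light; 0% = median of neutral control wells and 100% = median of 100 nM tunicamycin wells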
Active calls of the source: *; / = no result given; [ ] = dose if it differs, or a comment.

SMILES | Shn3 inh set2 | PAX8 inh HTS | NSD2 HMT inh | LMP1 NFkB inh | Env fusion inh | N-glyco inh
CN(C)c1ccc(Nc2nc(N)c3ccccc3n2)cc1 | 23.0 | 78.4* | / | 70.4* | 9.9 | -19.7
C[C@@H]1CN([C@@H](C)CO)C(=O)c2cccc(NC(=O)C3CCOCC3)c2O[C@@H]1CN(C)C(=O)Nc1ccc(C(F)(F)F)cc1 | / | -2.3 | / | / | 1.4[16.7 µM] | /
CS(=O)(=O)Nc1ccc2c(c1)[C@H]1C[C@H](CC(=O)NCCN3CCCCC3)O[C@@H](CO)[C@H]1O2 | / | -15.9 | / | / | -0.9[16.7 µM] | /
COCC(=O)N1CC(=O)N2[C@H](CO)[C@@H](c3ccc(C#CC(C)C)cc3)[C@@H]2C1 | / | -19.0 | / | / | / | /
C[n+]1c(/C=C/c2ccc(O)cc2)ccc2ccccc21 | -103.1 | -83.4 | 18.7 | 2.4 | -38.3 | -3.9
COc1ccc(NC(=O)CCS(=O)(=O)c2ccc3c(c2)CCN3C(C)=O)cc1 | 4.1 | 1.0 | -2.6 | 58.5* | -12.6 | 0.2
CC(C)NC(=O)Nc1ccc2c(c1)C(=O)N([C@@H](C)CO)C[C@@H](C)[C@H](CN(C)CC1CCCCC1)O2 | / | 5.3 | / | / | -8.2[16.7 µM] | /
Cc1onc(-c2ccccc2Cl)c1C(=O)N1CCC(Cc2ccccc2)CC1 | 88.9* | 21.8 | 1.6 | 18.8 | 4.5 | -5.7
CCCCCCCCCn1c2c(c(=N)c3c1CCC3)CCC2 | 65.2 | / | / | 36.8 | / | 18.1
O=C(C[C@@H]1C[C@@H]2c3cc(NS(=O)(=O)c4ccc(F)cc4)ccc3O[C@@H]2[C@H](CO)O1)NCc1ccc(-c2ccccc2)cc1 | / | 67.5* | / | / | 10.2[16.7 µM] | /
C[C@@H]1CN([C@@H](C)CO)C(=O)Cc2cc(NC(=O)Nc3ccc4c(c3)OCO4)ccc2O[C@H]1CN(C)C(=O)Nc1ccc(F)cc1 | / | -21.2 | / | / | 15.5[16.7 µM] | /
CCc1nc(N2CCCCC2)c2oc3ccccc3c2n1 | 10.3 | / | -7.5 | 7.2 | 69.1* | -1.6
C[C@@H](NC(=O)C[C@H]1C=C[C@H](NC(=O)C2CCC2)[C@@H](CO)O1)c1ccccc1 | / | -4.9 | / | / | -5.8[16.7 µM] | /
OC[C@H]1CC[C@@H]2O[C@H](CCc3ccc(C#CCc4ccccc4)cc3)[C@@H](n3cc(-c4ccccc4)nn3)C[C@@H]2O1 | / | 70.7* | / | / | / | /
COc1cc(NC(C)CCCNC(C)C)c2ncccc2c1OC (stereo not drawn) | 11.5 | 30.2 | 111.4* | 5.6 | / | 5.2
COC(=O)CN1C(c2ccccc2)=Nc2ccc(Cl)cc2C1c1ccccc1 (stereo not drawn) | 2.0 | / | -0.1 | -1.8 | 104.6* | -3.3
C=C(CC)C(=O)c1ccc(OCC(=O)O)c(Cl)c1Cl | -12.7 | 80.8* | / | 0.4 | -363.8 | 4.5
C/C(=N\NC(=O)c1nn(C)cc1Br)c1ccc(NC(=O)c2ccncc2)cc1 | 4.2 | 86.6* | -2.4 | 0.1 | / | 1.3
CC(C)NC(=O)Nc1ccc2c(c1)C(=O)N(C)[C@@H]1CC[C@@H](CC(=O)NC3CCCCC3)O[C@H]1CO2 | / | -1.5 | / | / | 27.1[16.7 µM] | /
Nc1c(N2CCCC2)cc(Cl)c2nonc12 | -15.2 | / | / | 3.0 | / | 3.0
CC(C)Oc1ccc(C(=O)Nc2nc3ccccc3[nH]2)cc1 | 46.9 | 68.3* | -2.3 | 69.9* | 57.3* | -19.5
O=C(NCC[C@H]1CC[C@@H](NC(=O)c2cccnc2)[C@@H](CO)O1)Nc1ccc(Cl)cc1 | / | 0.2 | / | / | -15.9[16.7 µM] | /
CCc1ccc(/C=C2\SC(=S)N(CCCC(=O)N(CCO)c3ccccc3)C2=O)cc1 | 7.6 | 94.3* | 25.0 | 10.4 | 43.2 | -2.9
COc1ccc(CCC(C)NCCc2ccc(Cl)cc2Cl)cc1 (stereo not drawn) | 16.8 | 48.0 | 12.7 | -8.6 | 55.4* | 3.6
Cc1noc(C)c1S(=O)(=O)Nc1ccc2c(c1)CC(=O)N([C@@H](C)CO)C[C@H](C)[C@@H](CN(C)C(=O)Nc1ccc(F)cc1)O2 | / | 1.2 | / | / | 26.5[16.7 µM] | /
SMILES | Shn3 inh set2 | PAX8 inh HTS | NSD2 HMT inh | LMP1 NFkB inh | Env fusion inh | N-glyco inh
C/C(=N\NC(=O)c1c[nH]c2ccccc12)c1ccccn1 | 69.4 | -52.1 | -19.8 | 14.3 | -20.2 | -13.4
Cc1cc(C(=O)COC(=O)c2cccnc2Cl)c(C)n1CC1CCCO1 (stereo not drawn) | 55.7 | -6.0 | -1.8 | 65.1* | 13.2 | -18.4
CCOC(=O)[C@@H]1[C@H]2COc3ccccc3[C@@H]2N2C(=O)N(c3cccc(F)c3)C(=O)[C@]12C | 20.4 | 9.0 | / | 4.6 | 25.7 | 1.1
CCCOc1ccc2oc(=O)c3c(c2c1)CCCN3C(=O)CN1CCN(c2ncccn2)CC1 | 93.6* | / | 4.6 | -6.3 | / | -1.5
COc1ccc(OC)c(NC(=O)COC(=O)c2c3c(nc4ccccc24)CCCC3)c1 | 90.0* | / | -1.2 | 31.3 | / | -1.9
C[C@@H]1CN([C@H](C)CO)C(=O)c2ccccc2-c2ccccc2CO[C@@H]1CN(C)S(=O)(=O)c1cccc(C#N)c1 | / | -21.3 | / | / | -37.2[16.7 µM] | /
C[C@H]1CCCCO[C@@H](CN(C)S(=O)(=O)c2cccs2)[C@@H](C)CN([C@@H](C)CO)C(=O)c2cc(NS(=O)(=O)c3ccccc3)ccc2O1 | / | -2.1 | / | / | 62.5*[16.7 µM] | /
CC(C)Nc1ccc(C(CC(N)=O)NC(=O)c2ccccc2)cc1[N+](=O)[O-] (stereo not drawn) | 5.8 | 4.3 | / | 0.0 | 36.7 | -0.6
O=C(Nc1ccc(CN2CCOCC2)cc1)c1ccc(Cl)cc1 | -105.4 | -52.7 | -3.6 | -39.3 | -33.4 | -2.7
C=CCNC(=S)N/N=C(\C)c1ccccn1 | 91.5* | 94.7* | 4.3 | 79.6* | 1.4 | -19.0
Cc1ccc(/C=C2\SC(=S)N(CCCC(=O)Nc3cccnc3)C2=O)cc1 | 72.3 | / | 1.2 | 71.8* | / | -1.2
O=C(Nc1ccccc1F)N1CC(=O)N2[C@@H](CO)[C@@H](c3ccc(C#Cc4ccccc4)cc3)[C@@H]2C1 | / | -0.2 | / | / | / | /
O=C(NNc1ccc([N+](=O)[O-])cc1)C12CC3CC(CC(C3)C1)C2 | -2.5 | / | 0.0 | -6.7 | 69.3* | 4.3
COc1ccc(-c2csc(N(CC3CCCO3)C(=O)c3ccc(C)cc3)n2)cc1 (stereo not drawn) | 36.8 | 7.7 | -0.9 | 3.6 | 48.6* | -9.1
C[C@@H]1CN([C@H](C)CO)C(=O)c2cc(NC(=O)CCC(F)(F)F)ccc2O[C@@H](C)CCCCO[C@@H]1CN(C)S(=O)(=O)c1ccc(Cl)cc1 | / | 13.5 | / | / | -10.3[16.7 µM] | /
CC(C)(C)n1nc(-c2ccc(Cl)cc2)c2c(N)ncnc21 | 64.2 | / | -2.0 | 41.7* | / | -8.3
O=C(Nc1nc2ccccc2[nH]1)c1ccccc1F | 79.9 | / | / | 77.3* | 74.6* | -20.3
CN[C@H]1CCc2cc(OC)c(OC)c(OC)c2-c2ccc(OC)c(=O)cc21 | -7.4 | 90.3* | / | -12.4 | -157.1 | 11.2

Screening data deposited in PubChem BioAssay by Broad Institute.
